# Measurements as given in the OligoGym collection.
# Target: SNCG
# Experiment: pooled miR-30 sensor sort-seq; sequence = guide strand
# Conditions: shRNA
# Further: reference of the scale not given here.
row,Sequence,sensor-assay potency score (higher = more potent)
1,TTCTCCTTGGTCTTGGCTCCCA,-0.654
2,TGGTCTTCTCAGCTGCTTCCGT,-1.23
3,ACAACATTCTCCTTGGTCTTGG,-0.611
4,TTGGTCTTCTCGGCCACTGAGG,-1.32
5,CTGTACAACATTCTCCTTGGTC,-1.03
6,TTGCGCACCACCCCGGAGGTGA,-1.19
7,TGGTCTTTTCCACCGCACCCAC,-1.77

# Target: SNN
# Experiment: as above
# Conditions: shRNA
row,Sequence,sensor-assay potency score (higher = more potent)
1,TTACAGTAGTAGCTCCATCAAA,-1.39
2,TCTCCTCGTCCTCTGACTGGCT,-0.606
3,TTTCTCTCCACGCACGGTCCCT,-1.1
4,ATGACGATGACTGTGACCACGC,-0.588
5,TGACTGGCTGATGCGCTGCAGC,-1.74
6,TTGGCCTTTCTCTCCACGCACG,-1.27
7,TCAGCTTGGCCTTTCTCTCCAC,-0.343
8,TTGGGAGTCATCAGCTTGGCCT,-0.835
9,TTCTCTCCACGCACGGTCCCTT,-1.08
10,TCCTCTGACTGGCTGATGCGCT,-1.54
11,TCCTCGTCCTCTGACTGGCTGA,-1.43
12,AATGAGGATGACGATGACTGTG,-0.905

# Target: SNRNP200
# Experiment: as above
# Conditions: shRNA
row,Sequence,sensor-assay potency score (higher = more potent)
1,TTGAACTCAGAGGACAATGAGA,-0.903
2,TGTAATGAGGTGCTCGTCCTGG,-0.352
3,TTCACTAGCACATGGTATCTGG,-0.256
4,TACAGTGTTAAACACCTGGGTC,-1.05
5,TTGCAGAAGAACGTTGATCTTA,-0.0878
6,TGCACTGACAACTCCAACTTGG,-0.38
7,TTGTTCTCAATGGTCTTGGTGA,-0.0384
8,TTTCATTCTTTAGAACAGCTAG,0.0872
9,AATATCGCTCGCATCAACCGGC,0.041
10,TACTTGACCAGATTGTTCTTGT,0.676
11,TATCTTGGTAAAGACTCTCAAA,-1.23
12,TTCTTGAAGAAATCCTTCTTGG,-0.674

# Target: SNRNP70
# Experiment: as above
# Conditions: shRNA
row,Sequence,sensor-assay potency score (higher = more potent)
1,TCCTCTTCTGGTACCACCGAGG,-1.82
2,TTGCTGTCGCCGCTCAATCTTT,-1.5
3,TAGCGGGAGGTGTCATCGCGGC,-0.939
4,TAAGCTCTGTCTCCACTTCTTG,-0.943
5,TCGCTCGTGTTCGTACTCGATG,-1.13
6,TTAAGCTCTGTCTCCACTTCTT,-0.388
7,TTCATGTGGCAGTTTCTCCAGG,-0.18
8,TACACCTCAAACTCTCTCCGGA,0.28
9,TATTCTTTTGATAGGTCCGTAC,-0.682
